# Compounds with a hit are over-represented: about 4.3% of the library has one in this group of screens.
# MazEF act – MazEF (E. coli) toxin RNase activation | FAM/BHQ RNA-DNA oligo cleavage fluorescence, 5 h | hit rate 0.32% among 350,000 | activation, % at 20 µM; in the data active = activation above about 50%
# BoNT-A LC inh2 – blocks Botulinum neurotoxin A light chain protease | multiplex microsphere protease substrate cleavage, flow cytometry | inhibition, % at 10 µM | hit rate 0.17% among 360,000 | AID 588499
# BoNT-F LC inh – blocks Botulinum neurotoxin F light chain protease | Multiplex microsphere protease cleavage assay, flow cytometry | inhibition, % at 10 µM | hit rate 0.22% among 360,000 | AID 588497; in the data active = inhibition above about 35%, passing the limit was not always enough; inconclusive = no clear call, values can overlap the other calls
# Bead autofluor – counter-screen for toxin protease inhibitors: compound fluorescence. compound autofluorescence counterscreen, microsphere flow cytometry; hits give high values. fluorescence intensity (concentration not given with the values). hit rate 3.1% among 360,000. AID 624483; in the data active = fluorescence intensity above about 16000; inconclusive = no clear call, values can overlap the other calls
# Anthrax LF prot – anthrax lethal factor protease inhibition. P15917. multiplex microsphere protease cleavage assay, LF. inhibition, % at 10 µM. hit rate 0.12% among 360,000
# PfHsp40 yeast – compounds rescuing yeast from Plasmodium falciparum HSP40 toxicity. S. cerevisiae expressing PfHsp40, growth rescue, ATP luminescence. growth rescue, % at 12.5 µM. hit rate 0.68% among 340,000; in the data active = growth rescue above about 28%, passing the limit was not always enough; inconclusive = no clear call, values can overlap the other calls;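 also: yeast W303a lacking pdr1 and pdr3 grown in galactose medium; growth measured after three days at 30 °C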
# Numbers stand for hits; – = inactive; ? = inconclusive; · = not tested or not shown. Rule as the data show it, unless noted: active = inhibition above about 30%; inconclusive = no clear call, values can overlap the other calls; inactive = below that.
SMILES,MazEF act,BoNT-A LC inh2,BoNT-F LC inh,Bead autofluor,Anthrax LF prot,PfHsp40 yeast
O=C(Nc1c2c(nn1-c1ccc([N+](=O)[O-])cc1)CS(=O)(=O)C2)c1ccccc1F,–,–,–,–,–,–
COc1cc(OC)c(OC)cc1/C=N/n1c(-c2n[nH]c3c2CCC3)n[nH]c1=S,–,–,–,–,–,28
O=C(Nc1ccc(N2CCOCC2)cc1)c1cccc(S(=O)(=O)N2CCCC2)c1,–,–,–,25105,–,–
Cc1sc(NC(=O)COc2cccc(-n3cnnn3)c2)c(C#N)c1C,119.6,–,–,?,–,–
Cc1cccc(OCc2nc(C#N)c(NCc3ccc4c(c3)OCO4)o2)c1,–,–,–,–,–,29.2
CN(C)c1ccc(NC(=O)c2cn(-c3ccccc3)nc2-c2cccs2)cc1,–,–,–,–,–,–
COc1ccc(-c2cc(C(=O)Nc3ccccc3SC)no2)cc1,–,–,–,–,–,–
O=C(NCc1ccco1)c1ccc2c(=O)n(Cc3ccco3)c(SCC(=O)N3CCCC3)nc2c1,–,–,–,21141,–,–
CN(CC(=O)Nc1ccccc1C(=O)N1CCCC1)S(=O)(=O)c1ccc(Cl)cc1,–,–,–,24313,–,–
CCn1c(SCC(=O)c2ccccc2)nc2ccccc2c1=O,–,–,–,–,–,–
Cc1ccc2nc(C3CCCN3Cc3nc(CCC(C)C)no3)[nH]c2c1 (stereo not drawn),–,–,–,–,–,–
O=S(=O)(NCc1ccccn1)c1ccccc1,–,–,–,–,–,–
COc1ccc(Cc2nc3ccc(S(=O)(=O)N4CCOCC4)cc3[nH]2)cc1OC,–,–,–,24349,–,–
O=C(c1cccn2c(=O)c3cc(Cl)ccc3nc12)N1CCOCC1,–,?,–,23073,–,–
Cc1onc(-c2ccccc2Cl)c1C(=O)N1C=CC(C(F)(F)F)=NCC1,–,–,–,–,–,–
CNC(=O)Cn1c(=O)n(C)c2ccccc21,–,–,–,–,–,–
COc1ccc(OC(=O)CCCN2C(=O)c3ccccc3C2=O)cc1,–,–,–,24000,–,–
O=C(Nc1ccon1)Nc1cc(Cl)ccc1Cl,–,–,–,–,–,–
COc1ccc(NC(=O)c2cccnc2Nc2ccccc2)cc1,–,–,–,23086,–,–
CCOc1ccccc1NC(=O)c1cccc2ccccc12,–,·,·,·,·,–
COc1ccc(C(C)(C)C)cc1NC(=O)CSc1ncn[nH]1,–,–,–,?,–,–
O=C(Nc1ccc(N2CCOCC2)cc1)c1cccc(S(=O)(=O)N2CCCCCC2)c1,–,–,–,–,–,–
O=C(Nc1cc(Sc2ccccn2)cc([N+](=O)[O-])c1)c1cccc(F)c1,51.6,–,–,–,–,–
COc1ccc(C=O)cc1CSc1ncccc1C(=O)O,–,–,–,–,–,–
COc1ccc(CNC(=O)COC(=O)c2c[nH]c(=O)[nH]c2=O)cc1OC,–,–,–,–,–,34
SMILES,MazEF act,BoNT-A LC inh2,BoNT-F LC inh,Bead autofluor,Anthrax LF prot,PfHsp40 yeast
CCCn1c(SC(C)C(=O)O)nc2ccccc21 (stereo not drawn),–,–,–,21928,–,–
Cc1ccccc1NC(=S)NC(=O)CCc1ccccc1,–,–,–,19923,–,–
CC(C)=CCC/C(C)=C/CNC(=O)C[C@H]1C[C@H](C(=O)N(C(C)C)C(C)C)[C@@]2(C)c3[nH]c4cc(CCC(=O)N(C)C)ccc4c3CCN2C1=O,–,–,–,–,–,–
Cc1ccc(C)c(NC(=O)c2ccccn2)c1,–,?,–,20724,–,–
CCC1(c2ccccc2)NC(=O)N(CC(=O)Nc2ccc(S(N)(=O)=O)cc2)C1=O (stereo not drawn),–,–,–,–,–,–
COCCNC(=S)N/N=C(\C)CCc1ccc2c(c1)OCO2,–,–,–,–,–,35
O=C(CSc1ccc(Cl)cc1)NNC(=O)c1cccnc1,–,–,–,–,–,–
COCCNC(=O)Nc1ccc2c(c1)N(C)C(=O)c1ccccc1S2,–,–,–,–,–,–
Cc1nc(NC(=O)c2cc3c(s2)CCCCC3)sc1C(=O)N(C)C,–,–,–,–,–,–
N#Cc1cc(-c2ccccc2)cnc1Sc1ccc(Cl)cc1,–,–,–,24808,–,–
COc1ccc(CCNC(=O)CCS(=O)(=O)c2ccc3c(c2)NC(=O)C(C)S3)cc1OC (stereo not drawn),–,–,–,–,–,–
CC(C)(C)c1ccc(C(=O)CCCSC2=C(C#N)C(c3ccco3)C3=C(CCCC3=O)N2)cc1 (stereo not drawn),–,?,–,23545,–,–
CCC(Cc1ccccc1)NS(=O)(=O)c1c(C)nc2scc(C)n2c1=O (stereo not drawn),–,–,–,–,–,–
O=[N+]([O-])c1ccc(N=Nc2ccc(O)c3ccccc23)cc1,–,–,–,–,–,–
COc1ccc(C)cc1NC(=O)NC1CCCCCCC1,–,–,–,–,–,–
Cc1ccc(OCC(=O)N2CCN(c3nnc(-c4ccc(C)cc4)c4ccccc34)CC2)cc1,–,–,–,22360,–,–
O=C(CN1C(=O)c2ccccc2C1=O)Nc1sc2c(c1C(=O)NCc1ccco1)CCCC2,–,–,–,–,–,–
COc1ccc(-c2sc3ccccc3c2/C=C/c2ccncc2)cc1,–,–,–,–,–,75
O=C(CN(CCO)Cc1ccccc1)N1CCN(S(=O)(=O)c2ccccc2)CC1,–,–,–,–,–,·
CN=C1SC(CC(=O)Nc2cccc(C(F)(F)F)c2)C(=O)N1C (stereo not drawn),–,–,–,16700,–,–
CCOC(=O)c1c(C)[nH]c(C(=O)COC(=O)C2(C)CC2(Cl)Cl)c1C (stereo not drawn),–,–,–,23186,–,–
O=C(Nc1ccc(Cl)cn1)c1cccc(S(=O)(=O)N2CCOCC2)c1,–,–,–,20815,–,–
O=c1[nH]c2ccccc2n1CCCSCCCn1c(=O)[nH]c2ccccc21,–,?,–,19717,–,–
CCCC(=O)Nc1ccc(C(=O)N/N=C/c2cccnc2)cc1,–,?,–,23205,–,–
CCOc1cccc(CNCCNC(=O)c2nonc2N)c1,–,–,–,22612,–,–
SMILES,MazEF act,BoNT-A LC inh2,BoNT-F LC inh,Bead autofluor,Anthrax LF prot,PfHsp40 yeast
Clc1cccc(Cc2c(-c3ccccc3)nc3ccc(Cl)cn23)c1,·,–,–,–,–,·
Cc1[nH]c2ccccc2c1/C=N/Nc1ccc([N+](=O)[O-])cc1,–,–,–,–,–,–
Cc1cc(C(F)(F)F)n2nc(C)c(-c3ccc(Cl)cc3)c2n1,–,–,–,–,–,–
CCOC(=O)[C@@H]1[C@H]2COc3cc(OC)ccc3[C@@H]2N2C(=O)N(c3cccc(Cl)c3)C(=O)[C@]12C,–,–,–,–,–,–
Cc1cc(C)nc(SCc2nnc(SCC(=O)Nc3nc(-c4ccccc4)cs3)n2C)n1,–,–,–,–,–,–
CCN(CCCNC(=O)COc1cc(=O)n(C)c2ccccc12)c1cccc(C)c1,–,–,–,17522,–,–
CCOC(=O)c1ccc(N)cc1,–,–,–,–,–,–
O=C(NCc1ccc2c(c1)OCO2)c1ccc(Br)cc1,–,–,?,–,–,?

# Assay outcomes (PubChem BioAssay)
